± gives the standard deviation of the averaged measurements.
Tested on: HCI13 (cells of an ER-positive luminal breast cancer xenograft)
Test: cell viability (% of vehicle); higher = less cytotoxic
Settings: 10 µM; 72 h
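Also: PDX cells carrying CMV promoter-driven luciferase, viability read as total photon flux per second by IVIS imaging following D-luciferin, vehicle control 0.1% DMSO.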

SMILES	cell viability
C=CC[C@@H]1/C=C(\C)C[C@H](C)C[C@H](OC)[C@H]2O[C@@](O)(C(=O)C(=O)N3CCCC[C@H]3C(=O)O[C@H](/C(C)=C/[C@@H]3CC[C@@H](O)[C@H](OC)C3)[C@H](C)[C@@H](O)CC1=O)[C@H](C)C[C@@H]2OC [Tacrolimus (FK506)]	99.2 ± 6.4
O=C1CCC(N2C(=O)c3ccccc3C2=O)C(=O)N1 (configuration not stated) [Thalidomide]	129 ± 15
COc1cc2nc(N3CCN(C(=O)c4ccco4)CC3)nc(N)c2cc1OC.Cl [Prazosin HCl]	108 ± 16
Oc1ccc(OC2CCCCO2)cc1 (configuration not stated) [Deoxyarbutin]	84.9 ± 5.5
COc1ccccc1N1CCN(CCCNc2cc(=O)n(C)c(=O)n2C)CC1.Cl [Urapidil HCl]	93.3 ± 1.2
O=C(O)CCC(=O)O.O=C(OC1CN2CCC1CC2)N1CCc2ccccc2C1c1ccccc1 (configuration not stated) [Solifenacin succinate]	118 ± 9.5
COc1ccc(O)cc1 [Mequinol]	124 ± 32
CCC(CO)NCCNC(CC)CO.Cl.Cl (configuration not stated) [Ethambutol HCl]	146 ± 15
CC(NC(=O)C(O)C(C)C)C(=O)NC1C(=O)N(C)CCc2ccccc21 (configuration not stated)	102 ± 21
CC12CCC3c4ccc(OC(=O)c5ccccc5)cc4CCC3C1CCC2O (configuration not stated) [Estradiol Benzoate]	191 ± 13
CC(CN1CC(=O)NC(=O)C1)N1CC(=O)NC(=O)C1.Cl (configuration not stated) [Dexrazoxane HCl (ICRF-187, ADR-529)]	96.3 ± 1.9
CCC1OC(=O)C(C)C(OC2CC(C)(OC)C(O)C(C)O2)C(C)C(OC2OC(C)CC(N(C)C)C2O)C(C)(O)CC(C)C2NC(COCCOC)OC(C2C)C1(C)O (configuration not stated) [Dirithromycin]	76.3 ± 11

From the supplement of paper PMC6992640
